This passage reports growth inhibition and condensed nuclei results from PubChem BioAssay AID771 (SRMLSC, 2007).

Screen size: about 3,300 compounds; about 55 (2%) were called active. The sample holds actives, similar compounds and a random draw of the others, so the mix is not that of the screen.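 How the source made its calls: active means growth inhibition above 90%, meaning viable cell count by imaging cut by more than 90% versus vehicle controls; inactive means growth inhibition below 90%.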

The experiment in a line: HT29 colon tumor cell growth inhibition, primary screen, imaging, high content imaging, 48 h, CellTiter-Glo (AID 771).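 On condensed nuclei: condensed means Hoechst nuclear area under control median minus 1.5 SD.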 As to conditions: HCS imaging cell count, at 10 µM, stronger effect = higher value; for condensed nuclei: measured here: percent cells with condensed nuclei. (In general: Cellular ATP, detected with luciferase, serves as a proxy for viable cell number.)
Setting [1] is: measured here: ATP CellTiter-Glo viability inhibition.

`Brc1ccc2c(c1)CNc1c(ncnc1N1CCOCC1)O2`: the growth inhibition is 45.1% (inactive) and the condensed nuclei came out at 0.48%. The growth inhibition under setting [1] is 12.2%.
`CCOc1ccc(-c2nn3c(-c4ccc(OC)cc4)nnc3s2)cc1`: the growth inhibition is 10.5% (inactive) and the condensed nuclei is 2.81%. Also, the growth inhibition under setting [1] stood at 4.54%.
For the molecule `CC(=O)/C=C(\C)NCCNc1c(F)c(F)c(CO)c(F)c1F`, the growth inhibition was 23.4% (inactive) and the condensed nuclei was 1.42%. The growth inhibition under setting [1] is 0.5%.
Take `CN(C)CCCN1c2ccccc2CCc2ccc(Cl)cc21`: the growth inhibition was 89.6% (inactive) and the condensed nuclei was 39.3%.
For `CCCCCCCCNC(C)C(O)c1ccc(SC(C)C)cc1` (stereo not drawn), in that order: 99.7% (active) and 50%.
For `COc1cccc(N2CCN(c3ncnc4c3[nH]c3ccccc34)CC2C)c1` (stereo not drawn), the growth inhibition is 89.8% (inactive) and the condensed nuclei came to 5.36%. The growth inhibition under setting [1] is 62.2%.
On to `CC(COc1ccccc1)NC(C)C(O)c1ccc(O)cc1` (stereo not drawn), for which the growth inhibition is 22.6% (inactive) and the condensed nuclei is 2.89%.
For the molecule `COC(=O)c1ccc(Nc2cc(C)nc(-c3ccccc3O)n2)cc1`, the growth inhibition is 12.1% (inactive) and the condensed nuclei was found to be 10.7%. The growth inhibition under setting [1] is 23%.
For the molecule `COCCOC(=O)C1=C(C)NC(SCC(=O)NC(C)(C)C)=C(C#N)C1c1ccco1` (stereo not drawn), the growth inhibition is 34.7% (inactive) and the condensed nuclei came out at 3.96%. Under setting [1], the growth inhibition was -24.4%.
Turning to `COc1ccc(C(=O)NCCCCCC(=O)O)cc1OC`, the growth inhibition was 5.72% (inactive) and the condensed nuclei stood at 1.69%. Under setting [1], the growth inhibition was 3.37%.
For `Cc1cc(=O)oc(C)c1C(=O)Nc1ccc2nsnc2c1`, in that order: 31.3% (inactive), 3.08% and -17.1%.
The like results for `CCN(CC)c1ccc2cc(-c3nnc(-c4ccncc4)o3)c(=O)oc2c1` were, in that order, 100% (active), 1.36% and -8.56%.
For `N#CC1=C(SCC(=O)c2ccc(Cl)cc2)NC2=C(C(=O)CCC2)C1c1ccco1` (stereo not drawn), in that order: 92.8% (active), 7.89% and 78.2%.
Consider `Cc1ccc2[nH]c3c(N4CCN(Cc5ccccc5)CC4)ncnc3c2c1`, for which the growth inhibition was 16% (inactive) and the condensed nuclei is 2.02%. For the same molecule, under setting [1], the growth inhibition amounted to -1.83%.
For the molecule `Cc1nc(=O)c(-c2ccccc2)c(C)n1-c1ccc(S(N)(=O)=O)cc1`, the growth inhibition was -25.6% (inactive) and the condensed nuclei is 2.99%. For the same molecule, the growth inhibition under setting [1] was found to be -8.56%.
Turning to `C=CCN(C(=O)CCC(=O)O)C1CC(=O)N(c2ccc(OC)cc2)C1=O` (stereo not drawn), the growth inhibition was -35.5% (inactive) and the condensed nuclei came to 1.95%. Besides, the growth inhibition under setting [1] was -24.9%.
Turning to `O=c1/c(=C/c2ccccn2)sc2n1CN(c1ccccc1)CN=2`, the growth inhibition is 1.6% (inactive) and the condensed nuclei was determined as 16.2%. In addition, the growth inhibition under setting [1] is 3.13%.
On to `Cc1ccc2[nH]c3c(N4CCCCCC4)ncnc3c2c1`, for which the growth inhibition was 96.6% (active) and the condensed nuclei amounted to 38.1%. The growth inhibition under setting [1] turned out to be 93%.
Turning to `CCN1CCN(c2nc3c(C)cccn3c(=O)c2/C=C(\C#N)S(=O)(=O)c2ccccc2)CC1`, the growth inhibition is 9.15% (inactive) and the condensed nuclei turned out to be 2.58%. The growth inhibition under setting [1] is 7.42%.
For `CCCc1nc(N2CCOCC2)c(C#N)c2c1CCCC2`, in that order: 24% (inactive), 0.7% and 6.89%.
Take `O=C(O)CC(C(=O)N(c1ccccc1)c1ccccc1)N1CCOCC1` (stereo not drawn): the growth inhibition is -4.04% (inactive) and the condensed nuclei amounted to 1.81%. For the same molecule, under setting [1], the growth inhibition was -10.5%.
Turning to `CC(=O)c1ccc(O)c(CO)c1`, the growth inhibition was -13.1% (inactive) and the condensed nuclei stood at 2.86%. In addition, the growth inhibition under setting [1] turned out to be -11.8%.
As for `CN(C)CCCN1c2ccccc2Sc2ccc(Cl)cc21`, the growth inhibition is 92.7% (active) and the condensed nuclei is 22.1%.
As for `COC(=O)c1cc(Br)c(=O)n(Cc2ccco2)c1`, the growth inhibition was 48.5% (inactive) and the condensed nuclei stood at 2.45%. Further, under setting [1], the growth inhibition came to -15.8%.
In the case of `CSc1nc2sc3c(c2c(=O)[nH]1)CCC(C)C3` (stereo not drawn), the growth inhibition was 25.4% (inactive) and the condensed nuclei amounted to 2.48%. Also, the growth inhibition under setting [1] stood at 10.4%.
For `CCCOc1ccc(/C(O)=C2/C(=O)C(=O)N(CCN3CCOCC3)C2c2ccccc2)cc1` (stereo not drawn), in that order: 6.6% (inactive), 3.56% and -7.42%.
The like results for `Fc1ccc2[nH]c3c(N4CCN(C5CCCCC5)CC4)ncnc3c2c1` were, in that order, 94% (active), 10.8% and 85.4%.
As to `CCCn1nnc(NC(=O)c2cc(Br)cc(Br)c2OC)n1`, the growth inhibition is -8.21% (inactive) and the condensed nuclei worked out at 7.92%. Moreover, under setting [1], the growth inhibition was determined as -15.1%.
Turning to `CCN1CCc2c(C#N)c(NCc3ccccc3)nc(N(CC)CC)c2C1`, the growth inhibition is -3.81% (inactive) and the condensed nuclei turned out to be 2.33%. Under setting [1], the growth inhibition is -0.65%.
As for `CCN(CC)CCNc1ncnc2c1[nH]c1ccc(OC)cc12`, the growth inhibition is 68.1% (inactive) and the condensed nuclei was determined as 4.62%. Besides, under setting [1], the growth inhibition stood at 44%.
For `CN1CCc2c(C#N)c(N3CCCCC3)nc(NCc3ccccc3)c2C1`, in that order: 94.8% (active), 19.2% and 84.9%.
The like results for `CCCCOc1ccccc1C(=O)NCCCC(=O)O` were, in that order, 45.1% (inactive), 2.4% and 27.4%.
For `OCCNc1ncnc2c1c(-c1ccccc1)c(-c1ccccc1)n2Cc1ccco1`, in that order: 37.6% (inactive), 3.02% and 15.3%.
Turning to `COCc1cc(=O)[nH]c(Nc2nc3ccccc3o2)n1`, the growth inhibition was 89.2% (inactive) and the condensed nuclei turned out to be 2.5%. Moreover, the growth inhibition under setting [1] is 76.3%.
For `COc1cc2nc(-c3ccccc3)nc(N3CCCC3)c2cc1OC`, the growth inhibition was 27.7% (inactive) and the condensed nuclei turned out to be 2.25%. Moreover, the growth inhibition under setting [1] stood at 3.73%.
Regarding `Cc1cccc(OCc2nc(C)cc(=O)[nH]2)c1`, the growth inhibition was 37.9% (inactive) and the condensed nuclei was found to be 2.19%. In addition, the growth inhibition under setting [1] is 1.04%.
For `CCN(CC)CCNC(=O)c1ccccc1N`, in that order: 25.6% (inactive), 0.38% and 4.22%.
With `COC(=O)C1CCN(c2nc3ccccc3nc2C(C#N)C(=O)NCCc2ccccc2)CC1` (stereo not drawn), the growth inhibition was 30% (inactive) and the condensed nuclei is 3.61%. Further, under setting [1], the growth inhibition was 5.48%.
For `Clc1ccc(-n2ncc3c(NCc4cccs4)ncnc32)cc1`, in that order: -9.4% (inactive), 3.73% and -1.37%.
